Test results from PubChem BioAssay (Tox21).
A number with no mark means an inactive call. Inconclusive results are not listed. Entries that show only a call come without a potency. The source made the active and inactive calls. Unless noted, the call rests on the fitted dose curve; in most records, active means well fitted curve in the direction sought with a large enough effect in the repeat runs; inconclusive means weak or mixed curves; inactive means no such curve, though single readings can be large; an effect the other way counts as inactive or inconclusive.

What was measured:
[1] = qHTS assay to identify small molecule antagonists of the TGF-beta/Smad signaling pathway - cell viability counter screen (AID 1346824); further: nearly all actives have a fitted effect of over 50% in size
Procedure, shortened: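 SBE-bla HEK 293T cells were plated overnight at 37 C, then given compounds in DMSO plus TGF-beta1 (added as 0.25 ng/mL solution) for 5 hr. After the bla read, CellTiter-Glo was added to the same wells and luminescence read after 30 min at room temperature.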

[2] = qHTS assay to identify small molecule agonists of the TGF-beta/Smad signaling pathway - cell viability counter screen (AID 1346829); further: top concentration of the series differs between compounds; nearly all actives have a fitted effect of over 45% in size
Procedure, shortened: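 Same-well cytotoxicity: CellTiter-Glo added after the 2 hr room-temperature beta-lactamase substrate step, luminescence measured 30 min later; cells had 5 hr of compound at 37 C.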

[3] = qHTS assay to identify small molecule agonists of the TGF-beta/Smad signaling pathway (AID 1346859; active means well fitted activation curve with a large enough effect in the signal ratio in the repeat runs, not every such curve was filed as active; the % refers to the signal ratio; further: series mostly up to about 77 µM)
Procedure, shortened: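 Each well held 4,000 SBE-bla HEK 293T cells incubated overnight before compound addition; 5 hr later the cleavable FRET substrate went on for 2 hr at room temperature, and fluorescence was read at two emissions.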

[4] = target: Thyrotropin-releasing hormone receptor (Homo sapiens) (UniProt P34981); assay: qHTS assay to identify small molecule antagonists of the thyrotropin-releasing hormone receptor (TRHR) signaling pathway (AID 1346877; active means well fitted inhibition curve with a large enough effect in the repeat runs, not every such curve was filed as active; further: series mostly up to about 51 µM)
Sequence of Thyrotropin-releasing hormone receptor (Homo sapiens) (P34981 whole entry, looked up): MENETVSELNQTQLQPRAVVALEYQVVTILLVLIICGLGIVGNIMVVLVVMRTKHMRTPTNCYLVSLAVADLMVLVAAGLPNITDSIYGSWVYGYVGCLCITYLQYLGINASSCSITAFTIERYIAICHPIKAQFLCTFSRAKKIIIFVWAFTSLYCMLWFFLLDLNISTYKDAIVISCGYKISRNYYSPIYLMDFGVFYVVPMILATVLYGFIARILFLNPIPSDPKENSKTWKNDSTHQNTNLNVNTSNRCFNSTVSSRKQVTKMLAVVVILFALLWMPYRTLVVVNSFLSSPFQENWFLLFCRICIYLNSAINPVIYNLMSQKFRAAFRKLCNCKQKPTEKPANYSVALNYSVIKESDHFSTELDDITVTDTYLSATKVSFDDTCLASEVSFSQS
Procedure, shortened: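 Antagonist mode: after a 5 min room-temperature compound exposure, cells were stimulated with 1 nM (final) TRH. Dye-loaded TRHR-HEK293 cells were used, and calcium-dependent fluorescence was followed for 3 min, with 15-point titrations run in triplicate.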

[5] = target: Thyrotropin-releasing hormone receptor (Homo sapiens) (UniProt P34981); assay: qHTS assay to identify small molecule agonists of the thyrotropin-releasing hormone receptor (TRHR) signaling pathway (AID 1346891; calls by dose curve; further: series mostly up to about 58 µM)
Procedure, shortened: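 Screening of agonists relied on calcium signalling in HEK293 cells expressing human TRHR: dye loading 2 h at 37 °C preceded compound addition and a 3-min fluorescence time course.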

[6] = Caspase-3/7 induction in HepG2 cells by small molecules, qHTS assay (AID 1346978); further: nearly all actives have a fitted effect of over 15% in size
Procedure, shortened: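 Wild-type HepG2 cells (2,000/well) were settled 5 h at 37 C, 5% CO2, then exposed to compounds in DMSO for 17 h. Caspase-3/7 activity was read by luminescence 30 min after adding Caspase-Glo 3/7 reagent at room temperature.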

[7] = Caspase-3/7 induction in CHO-K1 cells by small molecules, qHTS cell viability counter screen (AID 1346979); further: nearly all actives have a fitted effect of over 35% in size
Procedure, shortened: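 CellTiter-Fluor viability check, qHTS format: wild-type CHO-K1, 16hr compound treatment, 1hr reagent incubation, fluorescence read.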

[8] = Caspase-3/7 induction in CHO-K1 cells by small molecules, qHTS assay (AID 1346980); further: nearly all actives have a fitted effect of over 15% in size
Procedure, shortened: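 Wild-type cells were seeded at 1,500 per well and settled 5 hr at 37 C, 5% CO2, then exposed to DMSO-dissolved compounds for 17 hr. Caspase-Glo 3/7 reagent was added, and luminescence was read after 30min at room temperature.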

[9] = Caspase-3/7 induction in HepG2 cells by small molecules, qHTS cell viability counter screen (AID 1346981); further: series mostly up to about 92 µM; nearly all actives have a fitted effect of over 30% in size
Procedure, shortened: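 CellTiter-Fluor fluorescence measured viability in the same wells used for Caspase-Glo 3/7. HepG2 (wild type) at 2,000 cells/well were pre-incubated 5 hr, dosed, and given reagent at 16 hr, with 1 hr further at 37C.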

[10] = target: Nuclear receptor subfamily 1 group I member 2 (Homo sapiens) (UniProt O75469); assay: Human pregnane X receptor (PXR) small molecule agonists, qHTS assay (AID 1346982); further: nearly all actives have a fitted effect of over 35% in size; further: potency means the concentration at half of the fitted maximal effect
Sequence of Nuclear receptor subfamily 1 group I member 2 (Homo sapiens) (O75469 whole entry, looked up): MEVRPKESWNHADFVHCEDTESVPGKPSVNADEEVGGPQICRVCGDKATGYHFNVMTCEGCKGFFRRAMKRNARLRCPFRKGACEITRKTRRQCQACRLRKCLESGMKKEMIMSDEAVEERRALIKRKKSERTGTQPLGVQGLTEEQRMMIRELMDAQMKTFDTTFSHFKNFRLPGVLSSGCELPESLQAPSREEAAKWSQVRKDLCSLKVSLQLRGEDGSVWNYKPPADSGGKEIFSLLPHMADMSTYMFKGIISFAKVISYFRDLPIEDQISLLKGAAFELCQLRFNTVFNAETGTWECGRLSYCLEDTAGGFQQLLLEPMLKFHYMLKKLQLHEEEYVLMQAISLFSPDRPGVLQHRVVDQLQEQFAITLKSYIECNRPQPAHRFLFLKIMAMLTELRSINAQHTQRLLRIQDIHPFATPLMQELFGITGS
Procedure, shortened: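 Agonist mode: luminescence from ONE-Glo after 24 h compound exposure at 37C in HepG2 cells carrying hPXR-responsive CYP3A4 luciferase, plated in charcoal-stripped serum medium 5 h beforehand.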

[11] = target: Nuclear receptor subfamily 1 group I member 2 (Rattus norvegicus) (UniProt Q9R1A7); assay: Rat pregnane X receptor (rPXR) activation by small molecules, qHTS assay (AID 1346983); details: rPXR luciferase reporter cells, One-Glo luminescence, 24 h; stronger effect = higher value; further: nearly all actives have a fitted effect of over 20% in size
Sequence of Nuclear receptor subfamily 1 group I member 2 (Rattus norvegicus) (Q9R1A7 whole entry, looked up): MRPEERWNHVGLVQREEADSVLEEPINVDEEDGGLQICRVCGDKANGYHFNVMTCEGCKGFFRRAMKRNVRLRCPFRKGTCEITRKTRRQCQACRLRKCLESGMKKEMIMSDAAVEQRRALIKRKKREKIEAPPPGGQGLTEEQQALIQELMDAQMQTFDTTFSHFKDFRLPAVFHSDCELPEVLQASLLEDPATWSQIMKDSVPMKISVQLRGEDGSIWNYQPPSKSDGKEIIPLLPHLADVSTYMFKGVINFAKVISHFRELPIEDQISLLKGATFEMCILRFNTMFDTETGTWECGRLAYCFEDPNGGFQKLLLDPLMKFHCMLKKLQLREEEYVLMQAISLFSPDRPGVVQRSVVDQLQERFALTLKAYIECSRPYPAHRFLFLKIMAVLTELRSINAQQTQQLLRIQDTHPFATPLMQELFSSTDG
Procedure, shortened: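 Cell-based rPXR luciferase reporter assay, 2,000 cells per well, rested 5hr at 37 C before compound addition in DMSO, then 24 hr at 37 C. One-Glo reagent was added and luminescence read after 30 min at room temperature.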

[12] = target: Nuclear receptor subfamily 1 group I member 2 (Homo sapiens) (UniProt O75469); assay: CYP3A4 induction through human pregnane X receptor (PXR) by small molecules, qHTS assay (AID 1346984); further: nearly all actives have a fitted effect of over 40% in size
Procedure, shortened: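 Read-out is luminescence after One-Glo addition, following a 3 hr, 37C incubation with Luciferin-IPA CYP3A4 substrate (3uM final). Before that, compounds were on DPX-2 cells (HepG2 co-transfected with PXR element plus CYP3A4-promoter luciferase) for 24 hr at 37C.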

[13] = target: Cytochrome P450 2D6 (Homo sapiens) (UniProt P10635); assay: Cytochrome P450 Family 2 Subfamily D Member 6 (CYP2D6) small molecule antagonists: luciferase reporter qHTS assay (AID 1671196); further: nearly all actives have a fitted effect of over 50% in size; further: potency means the concentration at half of the fitted maximal effect
Sequence of Cytochrome P450 2D6 (Homo sapiens) (P10635 whole entry, looked up): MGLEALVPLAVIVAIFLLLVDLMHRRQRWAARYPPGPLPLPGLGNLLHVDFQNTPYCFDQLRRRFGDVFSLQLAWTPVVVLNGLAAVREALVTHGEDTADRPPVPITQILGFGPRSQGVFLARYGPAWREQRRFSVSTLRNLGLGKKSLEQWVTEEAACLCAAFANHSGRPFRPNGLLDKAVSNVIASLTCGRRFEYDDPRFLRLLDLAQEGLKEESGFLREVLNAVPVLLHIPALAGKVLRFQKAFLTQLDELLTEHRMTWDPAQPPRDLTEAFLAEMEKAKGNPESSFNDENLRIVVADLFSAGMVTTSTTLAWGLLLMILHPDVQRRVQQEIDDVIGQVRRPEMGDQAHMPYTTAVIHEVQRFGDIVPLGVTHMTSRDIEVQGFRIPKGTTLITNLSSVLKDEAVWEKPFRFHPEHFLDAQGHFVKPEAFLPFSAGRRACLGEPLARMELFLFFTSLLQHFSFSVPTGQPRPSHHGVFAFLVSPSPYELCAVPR
Procedure, shortened: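 CYP2D6 activity was followed as luminescence from its luciferin product after a 1 h NADPH-driven reaction at room temperature. Enzyme-substrate mix and compound were pre-incubated for 10 min, and the signal was read 20 min after adding detection reagent.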

[14] = target: Cytochrome P450 2C19 (Homo sapiens) (UniProt P33261); assay: Cytochrome P450 Family 2 Subfamily C Member 19 (CYP2C19) small molecule antagonists: luciferase reporter qHTS assay (AID 1671197); further: nearly all actives have a fitted effect of over 65% in size; further: potency means the concentration at half of the fitted maximal effect
Sequence of Cytochrome P450 2C19 (Homo sapiens) (P33261 whole entry, looked up): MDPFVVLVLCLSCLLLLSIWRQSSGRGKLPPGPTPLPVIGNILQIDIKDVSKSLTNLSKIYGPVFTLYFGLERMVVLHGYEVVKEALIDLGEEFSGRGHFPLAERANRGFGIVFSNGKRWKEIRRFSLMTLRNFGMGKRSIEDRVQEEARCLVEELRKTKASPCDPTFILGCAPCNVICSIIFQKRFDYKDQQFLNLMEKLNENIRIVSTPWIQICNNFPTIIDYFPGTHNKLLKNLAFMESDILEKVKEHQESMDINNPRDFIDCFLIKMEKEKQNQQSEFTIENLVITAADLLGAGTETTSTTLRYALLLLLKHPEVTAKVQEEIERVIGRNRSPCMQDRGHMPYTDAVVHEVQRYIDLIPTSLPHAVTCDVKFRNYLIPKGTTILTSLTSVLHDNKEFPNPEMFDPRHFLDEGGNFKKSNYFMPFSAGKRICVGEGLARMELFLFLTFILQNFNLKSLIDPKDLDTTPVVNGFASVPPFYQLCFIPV
Procedure, shortened: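 Quantitative high-throughput screen of the Tox21 library using CYP2C19 with proluciferin substrate. Reaction: NADPH regeneration, 37C, 1 h, after 10 min compound preincubation at room temperature. Readout: luminescence.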

[15] = target: Cytochrome P450 2C9 (Homo sapiens) (UniProt P11712); assay: Cytochrome P450 Family 2 Subfamily C Member 9 (CYP2C9) small molecule antagonists: luciferase reporter qHTS assay (AID 1671198); further: nearly all actives have a fitted effect of over 50% in size; further: potency means the concentration at half of the fitted maximal effect
Sequence of Cytochrome P450 2C9 (Homo sapiens) (P11712 whole entry, looked up): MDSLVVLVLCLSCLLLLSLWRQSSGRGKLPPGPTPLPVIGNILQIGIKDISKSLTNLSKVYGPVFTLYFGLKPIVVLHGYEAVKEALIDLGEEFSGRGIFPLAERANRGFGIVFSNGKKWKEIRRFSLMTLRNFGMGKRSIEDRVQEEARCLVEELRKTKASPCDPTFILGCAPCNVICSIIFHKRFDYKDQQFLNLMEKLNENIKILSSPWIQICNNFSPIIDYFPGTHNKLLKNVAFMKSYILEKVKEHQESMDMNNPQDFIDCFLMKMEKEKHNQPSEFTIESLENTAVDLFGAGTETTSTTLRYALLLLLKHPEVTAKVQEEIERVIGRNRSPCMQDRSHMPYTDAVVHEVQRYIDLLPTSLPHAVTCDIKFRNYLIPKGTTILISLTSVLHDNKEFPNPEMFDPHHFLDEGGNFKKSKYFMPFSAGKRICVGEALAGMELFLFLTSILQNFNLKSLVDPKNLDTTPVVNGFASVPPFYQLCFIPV
Procedure, shortened: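 CYP2C9 activity was measured with a P450-Glo proluciferin substrate. Enzyme–substrate mix was held with compound for 10 min at room temperature, then NADPH regeneration solution was added for 1 h at 37C. Luciferin product was read as luminescence.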

[16] = target: Voltage-gated inwardly rectifying potassium channel KCNH2 (Homo sapiens) (UniProt Q12809); assay: Human Ether-a-go-go-Related Gene (hERG) channel small molecule antagonists: fluorescence cell-based qHTS assay (AID 1671200);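 further: hERG-expressing U2OS cells given a thallium stimulus after FluxOR II dye loading; series mostly up to about 77 µM; nearly all actives have a fitted effect of over 50% in size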
Sequence of Voltage-gated inwardly rectifying potassium channel KCNH2 (Homo sapiens) (Q12809 whole entry, looked up): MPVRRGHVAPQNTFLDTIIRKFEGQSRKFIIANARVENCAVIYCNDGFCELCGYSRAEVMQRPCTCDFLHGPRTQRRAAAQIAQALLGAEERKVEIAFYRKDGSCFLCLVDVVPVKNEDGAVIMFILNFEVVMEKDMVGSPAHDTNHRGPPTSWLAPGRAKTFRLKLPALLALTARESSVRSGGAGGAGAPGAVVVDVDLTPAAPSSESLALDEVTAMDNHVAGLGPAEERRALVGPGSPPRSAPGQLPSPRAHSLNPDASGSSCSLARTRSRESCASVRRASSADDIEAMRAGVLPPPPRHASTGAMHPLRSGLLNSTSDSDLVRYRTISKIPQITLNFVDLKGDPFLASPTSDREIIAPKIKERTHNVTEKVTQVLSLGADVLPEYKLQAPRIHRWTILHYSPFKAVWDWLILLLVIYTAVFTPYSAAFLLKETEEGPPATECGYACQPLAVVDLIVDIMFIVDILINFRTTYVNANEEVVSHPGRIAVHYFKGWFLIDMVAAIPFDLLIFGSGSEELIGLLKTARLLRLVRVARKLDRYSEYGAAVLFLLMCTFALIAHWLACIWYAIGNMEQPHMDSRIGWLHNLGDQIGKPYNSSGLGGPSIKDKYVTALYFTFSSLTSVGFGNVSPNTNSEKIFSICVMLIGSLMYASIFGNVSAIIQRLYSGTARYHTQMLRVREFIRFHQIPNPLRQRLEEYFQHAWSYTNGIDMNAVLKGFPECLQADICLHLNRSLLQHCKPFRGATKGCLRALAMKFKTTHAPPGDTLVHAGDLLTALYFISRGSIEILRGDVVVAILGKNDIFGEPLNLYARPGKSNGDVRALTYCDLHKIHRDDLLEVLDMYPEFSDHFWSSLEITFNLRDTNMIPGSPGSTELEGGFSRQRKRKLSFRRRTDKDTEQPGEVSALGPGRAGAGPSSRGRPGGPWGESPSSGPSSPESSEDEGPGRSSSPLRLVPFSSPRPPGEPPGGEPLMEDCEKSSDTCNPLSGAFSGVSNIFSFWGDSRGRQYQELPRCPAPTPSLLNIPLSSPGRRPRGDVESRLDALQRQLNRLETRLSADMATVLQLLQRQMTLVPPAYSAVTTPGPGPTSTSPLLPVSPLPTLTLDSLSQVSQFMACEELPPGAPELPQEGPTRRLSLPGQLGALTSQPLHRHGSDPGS
Procedure, shortened: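 Kinetic two-minute fluorescence traces, sampled at 1 s, were collected following thallium stimulus of U2OS cells (1000 per well) that had been cultured overnight at 37 C and loaded with FluxOR II.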

[17] = target: Cytochrome P450 3A4 (Homo sapiens) (UniProt P08684); assay: Cytochrome P450 Family 3 Subfamily A Member 4 (CYP3A4) small molecule antagonists: luciferase reporter qHTS assay (AID 1671201); further: nearly all actives have a fitted effect of over 50% in size; further: potency means the concentration at half of the fitted maximal effect
Sequence of Cytochrome P450 3A4 (Homo sapiens) (P08684 whole entry, looked up): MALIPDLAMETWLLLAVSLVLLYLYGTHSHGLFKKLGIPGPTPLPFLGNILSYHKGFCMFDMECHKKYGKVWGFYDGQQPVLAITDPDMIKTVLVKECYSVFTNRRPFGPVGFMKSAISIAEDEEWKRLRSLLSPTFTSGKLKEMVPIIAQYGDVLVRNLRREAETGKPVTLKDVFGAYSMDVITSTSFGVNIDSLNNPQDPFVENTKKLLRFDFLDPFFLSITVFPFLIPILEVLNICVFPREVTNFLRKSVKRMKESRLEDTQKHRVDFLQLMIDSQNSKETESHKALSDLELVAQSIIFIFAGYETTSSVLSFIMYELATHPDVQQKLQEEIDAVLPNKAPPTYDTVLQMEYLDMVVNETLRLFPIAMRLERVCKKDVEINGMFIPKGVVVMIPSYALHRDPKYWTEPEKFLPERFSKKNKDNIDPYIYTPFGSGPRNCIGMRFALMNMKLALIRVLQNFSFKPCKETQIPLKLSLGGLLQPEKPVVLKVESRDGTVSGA
Procedure, shortened: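 Proluciferin-to-luciferin conversion by CYP3A4, NADPH-regenerated, 1 h RT; luminescence read as RLU. Ketoconazole as control.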

[18] = Human pregnane X receptor (PXR) small molecule agonists, qHTS cell viability counter screen (AID 1346977); further: nearly all actives have a fitted effect of over 50% in size
Procedure, shortened: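 Tox21 qHTS format; PXR-Luc HepG2, 2,000/well, charcoal-stripped FBS 5%. Cpd exposure 24hr. Read: CellTiter-Fluor fluorescence, multiplexed with luciferase.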

[19] = target: Cytochrome P450 1A2 (Homo sapiens) (UniProt P05177); assay: Cytochrome P450 Family 1 Subfamily A Member 2 (CYP1A2) small molecule antagonists: luciferase reporter qHTS assay (AID 1671199); further: nearly all actives have a fitted effect of over 50% in size; further: potency means the concentration at half of the fitted maximal effect
Sequence of Cytochrome P450 1A2 (Homo sapiens) (P05177 whole entry, looked up): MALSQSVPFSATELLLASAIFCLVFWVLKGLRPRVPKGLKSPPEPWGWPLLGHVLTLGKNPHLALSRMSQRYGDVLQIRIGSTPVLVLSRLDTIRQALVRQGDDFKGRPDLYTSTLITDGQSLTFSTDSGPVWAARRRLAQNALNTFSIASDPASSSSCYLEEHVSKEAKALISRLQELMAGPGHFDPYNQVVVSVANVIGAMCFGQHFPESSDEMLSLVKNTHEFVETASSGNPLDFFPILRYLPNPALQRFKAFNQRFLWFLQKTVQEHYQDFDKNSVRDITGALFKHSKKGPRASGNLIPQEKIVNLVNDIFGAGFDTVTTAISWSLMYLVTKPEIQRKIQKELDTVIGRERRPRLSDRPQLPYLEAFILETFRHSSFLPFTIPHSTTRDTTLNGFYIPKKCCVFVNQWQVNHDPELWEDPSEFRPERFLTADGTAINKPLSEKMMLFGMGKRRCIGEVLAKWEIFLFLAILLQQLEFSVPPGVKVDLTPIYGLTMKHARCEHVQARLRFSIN
Procedure, shortened: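 Luminescence from luciferin formed by CYP1A2 from a proluciferin substrate, read 20 min after detection reagent. Compound was pre-incubated 10 min with enzyme-substrate, and reaction started with NADPH regeneration solution for 1 h at room temperature; furafylline control.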

CC(C)NCC(O)c1ccc2ccccc2c1 (stereo unspecified)
outcome [1]: inactive
outcome [2]: inactive
outcome [3]: inactive
outcome [4]: inactive
outcome [5]: inactive
outcome [6]: inactive
Potency [7]: inactive
outcome [8]: inactive
outcome [9]: inactive
Potency [10]: inactive
max activation [11]: -0.315%
Potency [12]: inactive
Potency [13]: 2.19 µM (active)
Potency [14]: inactive
Potency [15]: inactive
Potency [16]: inactive
Potency [17]: inactive

CC1=C(O)C(=O)C(C)O1 (stereo unspecified)
outcome [1]: inactive
outcome [2]: inactive
outcome [3]: inactive
outcome [5]: inactive
outcome [18]: inactive
outcome [6]: inactive
Potency [7]: inactive
outcome [8]: inactive
outcome [9]: inactive
Potency [10]: inactive
Potency [19]: 28.9 µM (active)
Potency [17]: inactive

CCCCCCCCCOC(=O)c1ccccc1C(=O)OCCCCCCCCC
outcome [1]: inactive
outcome [2]: inactive
outcome [3]: inactive
outcome [4]: inactive
outcome [5]: inactive
outcome [18]: inactive
Potency [7]: inactive
outcome [8]: inactive
outcome [9]: inactive
Potency [10]: 19.3 µM (active)
Potency [14]: 39.8 µM (active)
Potency [15]: 39.8 µM (active)
Potency [16]: inactive
Potency [17]: 7.95 µM (active)

COC(=O)c1cc(Cl)cc(Cl)c1
outcome [1]: inactive
outcome [2]: inactive
outcome [3]: inactive
outcome [4]: inactive
outcome [5]: inactive
outcome [18]: inactive
Potency [7]: inactive
outcome [8]: inactive
outcome [9]: inactive
Potency [10]: inactive
Potency [13]: inactive
Potency [14]: inactive
Potency [15]: inactive
Potency [16]: inactive
Potency [17]: inactive

O=C(Cl)c1ccccc1[N+](=O)[O-]
outcome [1]: inactive
outcome [2]: inactive
outcome [3]: inactive
outcome [4]: inactive
outcome [5]: inactive
outcome [18]: inactive
Potency [7]: inactive
outcome [8]: inactive
outcome [9]: inactive
Potency [10]: inactive
Potency [14]: 72.7 µM (active)
Potency [15]: inactive
Potency [16]: inactive
Potency [17]: inactive

O=[N+]([O-])c1c(Cl)cc(Cl)cc1Cl
outcome [1]: inactive
outcome [2]: inactive
outcome [3]: inactive
outcome [4]: inactive
outcome [5]: inactive
outcome [18]: inactive
Potency [7]: inactive
outcome [8]: inactive
outcome [9]: inactive
Potency [10]: inactive
Potency [13]: inactive
Potency [14]: inactive
Potency [19]: 39.5 µM (active)
Potency [16]: inactive
Potency [17]: inactive

O=C(CCCCC(=O)Nc1c(I)cc(I)c(C(=O)O)c1I)Nc1c(I)cc(I)c(C(=O)O)c1I
outcome [1]: inactive
outcome [2]: inactive
outcome [3]: inactive
outcome [4]: inactive
outcome [5]: inactive
outcome [18]: inactive
outcome [9]: inactive
Potency [10]: inactive
Potency [14]: inactive
Potency [19]: inactive
Potency [16]: inactive
Potency [17]: inactive

CC1(C)Cc2cccc(N)c2O1
outcome [1]: inactive
outcome [2]: inactive
outcome [3]: inactive
outcome [4]: inactive
outcome [5]: inactive
outcome [18]: inactive
Potency [7]: inactive
outcome [9]: inactive
Potency [10]: 34.4 µM (active)
Potency [15]: 11.2 µM (active)
Potency [16]: inactive
Potency [17]: 7.96 µM (active)

OCC(O)CN1CCN(c2ccccc2)CC1 (stereo unspecified)
outcome [1]: inactive
outcome [2]: inactive
outcome [3]: inactive
outcome [5]: inactive
outcome [18]: inactive
outcome [6]: inactive
Potency [7]: inactive
outcome [8]: inactive
outcome [9]: inactive
Potency [10]: inactive
Potency [17]: inactive

CC(=O)OCC(=O)Nc1cc(C#N)cc(NC(=O)COC(C)=O)c1Cl
outcome [1]: inactive
outcome [2]: inactive
outcome [3]: inactive
outcome [5]: inactive
outcome [18]: inactive
outcome [6]: inactive
Potency [7]: inactive
outcome [8]: inactive
outcome [9]: inactive
Potency [10]: inactive
Potency [13]: inactive
Potency [19]: inactive
Potency [16]: inactive
Potency [17]: inactive

CCOc1ccccc1OCC1CNCCO1 (stereo unspecified)
outcome [1]: inactive
outcome [2]: inactive
outcome [3]: inactive
outcome [5]: inactive
outcome [18]: inactive
outcome [6]: inactive
Potency [7]: inactive
outcome [8]: inactive
outcome [9]: inactive
Potency [10]: inactive
Potency [15]: inactive
Potency [16]: inactive

CC(C)=CCC/C(C)=C/COC=O
outcome [1]: inactive
outcome [2]: inactive
outcome [3]: inactive
outcome [4]: inactive
outcome [5]: inactive
outcome [18]: inactive
Potency [7]: inactive
outcome [8]: inactive
outcome [9]: inactive
Potency [10]: inactive
Potency [14]: inactive
Potency [15]: inactive
Potency [16]: inactive
Potency [17]: inactive

O=C[O][Al]([O]C=O)[O]C=O
outcome [1]: inactive
outcome [2]: inactive
outcome [3]: inactive
outcome [5]: inactive
outcome [18]: inactive
outcome [6]: inactive
Potency [7]: inactive
outcome [9]: inactive
Potency [10]: inactive
Potency [13]: inactive
Potency [15]: inactive
Potency [19]: inactive
Potency [16]: inactive
Potency [17]: inactive
